How the values were obtained:
Experiment in all cases: log2 ratio of Biotin-Ahx-Ub-VS probe labelling (fragment/DMSO); higher = less target engagement (more negative = stronger competition), active = hit call of the paper (q ≤ 0.05, log2 ratio ≤ -1)
Conditions in all cases: compound concentration: 200 uM; treatment time: 3 h
USP34 = USP34 (UniProt Q70CQ2)
How it was run: (§1)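 Average log2 ratios of fragment over vehicle were obtained by unpaired t-test from global-median-normalised Spectronaut label-free quantities. Proteins with ≥2 unique peptides were included. HEK293T lysate (495 µg per sample) was treated in triplicate with fragment at 200 µM or vehicle for 3 h, then with Biotin-Ahx-Ub-VS at 0.5 µM final for 1 h, and labelled DUBs were NeutrAvidin-enriched and run by diaPASEF LC-MS/MS.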

USP36 = target: T1, USP36 (UniProt Q9P275)
T1 sequence (whole entry): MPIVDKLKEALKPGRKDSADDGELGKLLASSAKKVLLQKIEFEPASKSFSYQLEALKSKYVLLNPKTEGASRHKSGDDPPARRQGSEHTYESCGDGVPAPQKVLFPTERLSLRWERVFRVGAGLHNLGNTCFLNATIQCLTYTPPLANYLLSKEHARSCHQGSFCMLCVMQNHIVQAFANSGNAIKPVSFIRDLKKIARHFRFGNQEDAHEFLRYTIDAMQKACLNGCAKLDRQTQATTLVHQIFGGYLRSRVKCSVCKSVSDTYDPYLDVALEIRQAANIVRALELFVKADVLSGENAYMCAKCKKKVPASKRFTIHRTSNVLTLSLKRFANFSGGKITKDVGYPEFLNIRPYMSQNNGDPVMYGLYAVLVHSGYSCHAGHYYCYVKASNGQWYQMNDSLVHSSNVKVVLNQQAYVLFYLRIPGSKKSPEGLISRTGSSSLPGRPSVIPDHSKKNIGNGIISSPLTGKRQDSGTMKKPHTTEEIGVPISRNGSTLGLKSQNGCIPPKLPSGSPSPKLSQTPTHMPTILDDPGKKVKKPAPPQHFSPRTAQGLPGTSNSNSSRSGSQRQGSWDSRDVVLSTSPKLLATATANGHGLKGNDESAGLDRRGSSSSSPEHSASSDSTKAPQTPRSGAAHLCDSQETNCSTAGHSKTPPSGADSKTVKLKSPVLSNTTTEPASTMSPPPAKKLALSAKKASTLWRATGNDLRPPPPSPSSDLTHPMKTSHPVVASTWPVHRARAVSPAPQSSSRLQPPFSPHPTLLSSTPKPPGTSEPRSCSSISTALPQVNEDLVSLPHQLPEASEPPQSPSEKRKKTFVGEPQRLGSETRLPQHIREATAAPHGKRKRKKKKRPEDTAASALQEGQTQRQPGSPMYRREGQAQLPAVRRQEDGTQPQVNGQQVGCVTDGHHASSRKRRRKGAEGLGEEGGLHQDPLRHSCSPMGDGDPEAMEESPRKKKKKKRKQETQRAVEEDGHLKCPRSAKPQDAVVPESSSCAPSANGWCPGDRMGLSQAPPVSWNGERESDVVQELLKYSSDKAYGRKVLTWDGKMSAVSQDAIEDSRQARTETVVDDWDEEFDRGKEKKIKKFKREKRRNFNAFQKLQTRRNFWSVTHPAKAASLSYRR
How it was run: as §1

USP38 = target: T2, USP38 (UniProt Q8NB14)
T2 sequence (whole entry): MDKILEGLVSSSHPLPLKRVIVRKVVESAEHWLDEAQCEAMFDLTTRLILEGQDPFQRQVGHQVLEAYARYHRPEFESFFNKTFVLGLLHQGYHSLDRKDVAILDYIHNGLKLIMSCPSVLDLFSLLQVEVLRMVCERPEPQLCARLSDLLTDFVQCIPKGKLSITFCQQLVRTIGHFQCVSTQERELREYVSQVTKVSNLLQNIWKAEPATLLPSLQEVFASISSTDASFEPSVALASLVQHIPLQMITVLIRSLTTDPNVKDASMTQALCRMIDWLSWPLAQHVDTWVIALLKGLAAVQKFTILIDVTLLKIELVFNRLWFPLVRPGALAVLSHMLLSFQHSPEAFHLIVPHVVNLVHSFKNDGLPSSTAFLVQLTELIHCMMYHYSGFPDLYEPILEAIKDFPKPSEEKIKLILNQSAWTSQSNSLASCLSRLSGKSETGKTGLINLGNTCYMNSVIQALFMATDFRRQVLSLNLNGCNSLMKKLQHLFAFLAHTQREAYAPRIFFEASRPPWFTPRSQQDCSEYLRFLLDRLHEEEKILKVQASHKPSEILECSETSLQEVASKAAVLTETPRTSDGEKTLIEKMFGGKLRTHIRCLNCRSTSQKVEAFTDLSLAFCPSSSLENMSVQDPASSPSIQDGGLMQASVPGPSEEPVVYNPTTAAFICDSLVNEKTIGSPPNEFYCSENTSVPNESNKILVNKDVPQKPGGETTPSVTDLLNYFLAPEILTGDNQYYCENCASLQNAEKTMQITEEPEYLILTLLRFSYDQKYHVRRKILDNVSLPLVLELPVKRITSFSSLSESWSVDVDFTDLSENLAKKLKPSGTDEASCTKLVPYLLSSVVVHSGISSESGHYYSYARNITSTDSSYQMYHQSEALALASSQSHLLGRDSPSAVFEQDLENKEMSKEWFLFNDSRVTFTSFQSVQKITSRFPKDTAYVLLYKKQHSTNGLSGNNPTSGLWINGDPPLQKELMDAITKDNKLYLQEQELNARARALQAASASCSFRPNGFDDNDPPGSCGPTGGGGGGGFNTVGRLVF
How it was run: as §1

USP39 = target: T3, USP39 (UniProt Q53GS9)
T3 sequence (whole entry): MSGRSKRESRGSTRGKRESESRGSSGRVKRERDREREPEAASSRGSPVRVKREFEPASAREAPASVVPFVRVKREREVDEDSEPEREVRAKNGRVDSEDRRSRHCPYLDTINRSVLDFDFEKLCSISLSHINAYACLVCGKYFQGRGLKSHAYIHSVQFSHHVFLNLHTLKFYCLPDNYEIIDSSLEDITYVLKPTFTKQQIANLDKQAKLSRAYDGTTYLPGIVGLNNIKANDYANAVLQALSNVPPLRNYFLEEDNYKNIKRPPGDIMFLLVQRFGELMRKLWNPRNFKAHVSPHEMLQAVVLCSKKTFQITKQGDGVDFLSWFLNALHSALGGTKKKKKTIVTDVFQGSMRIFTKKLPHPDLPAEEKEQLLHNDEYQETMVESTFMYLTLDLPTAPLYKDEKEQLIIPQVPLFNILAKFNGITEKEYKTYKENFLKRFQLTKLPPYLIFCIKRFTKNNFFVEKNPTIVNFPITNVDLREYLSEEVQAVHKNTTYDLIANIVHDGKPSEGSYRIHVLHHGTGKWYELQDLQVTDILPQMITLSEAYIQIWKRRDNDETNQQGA
How it was run: as §1

USP4 = target: T4, USP4 (UniProt Q13107)
T4 sequence (whole entry): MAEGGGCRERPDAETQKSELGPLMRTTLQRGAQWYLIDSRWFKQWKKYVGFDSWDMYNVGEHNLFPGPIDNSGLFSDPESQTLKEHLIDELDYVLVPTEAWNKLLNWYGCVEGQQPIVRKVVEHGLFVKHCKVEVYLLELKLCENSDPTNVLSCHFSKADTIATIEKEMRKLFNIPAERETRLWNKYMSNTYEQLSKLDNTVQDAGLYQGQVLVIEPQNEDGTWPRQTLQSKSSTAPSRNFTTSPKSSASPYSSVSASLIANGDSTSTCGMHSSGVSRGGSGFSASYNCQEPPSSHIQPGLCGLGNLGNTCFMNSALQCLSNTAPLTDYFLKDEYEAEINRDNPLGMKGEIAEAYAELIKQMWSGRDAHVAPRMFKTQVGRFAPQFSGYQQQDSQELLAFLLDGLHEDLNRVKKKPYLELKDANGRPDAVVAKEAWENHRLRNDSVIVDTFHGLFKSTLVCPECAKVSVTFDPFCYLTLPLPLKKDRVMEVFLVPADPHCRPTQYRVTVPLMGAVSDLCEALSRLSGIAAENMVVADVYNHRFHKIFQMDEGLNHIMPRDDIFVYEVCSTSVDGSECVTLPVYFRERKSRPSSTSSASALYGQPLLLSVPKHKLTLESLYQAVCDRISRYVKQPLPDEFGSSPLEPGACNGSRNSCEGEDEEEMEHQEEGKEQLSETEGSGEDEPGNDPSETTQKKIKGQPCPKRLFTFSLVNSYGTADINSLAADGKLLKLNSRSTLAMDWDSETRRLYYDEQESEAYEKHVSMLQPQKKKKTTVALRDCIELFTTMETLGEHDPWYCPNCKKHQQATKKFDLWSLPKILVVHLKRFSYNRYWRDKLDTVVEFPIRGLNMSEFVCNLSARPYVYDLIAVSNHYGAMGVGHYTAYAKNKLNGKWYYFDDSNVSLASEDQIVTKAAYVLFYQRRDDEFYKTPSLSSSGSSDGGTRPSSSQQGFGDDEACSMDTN
How it was run: as §1

Measured: log2 ratio of Biotin-Ahx-Ub-VS probe labelling

USP34, sequence (Q70CQ2 whole entry, the tested form may be a part): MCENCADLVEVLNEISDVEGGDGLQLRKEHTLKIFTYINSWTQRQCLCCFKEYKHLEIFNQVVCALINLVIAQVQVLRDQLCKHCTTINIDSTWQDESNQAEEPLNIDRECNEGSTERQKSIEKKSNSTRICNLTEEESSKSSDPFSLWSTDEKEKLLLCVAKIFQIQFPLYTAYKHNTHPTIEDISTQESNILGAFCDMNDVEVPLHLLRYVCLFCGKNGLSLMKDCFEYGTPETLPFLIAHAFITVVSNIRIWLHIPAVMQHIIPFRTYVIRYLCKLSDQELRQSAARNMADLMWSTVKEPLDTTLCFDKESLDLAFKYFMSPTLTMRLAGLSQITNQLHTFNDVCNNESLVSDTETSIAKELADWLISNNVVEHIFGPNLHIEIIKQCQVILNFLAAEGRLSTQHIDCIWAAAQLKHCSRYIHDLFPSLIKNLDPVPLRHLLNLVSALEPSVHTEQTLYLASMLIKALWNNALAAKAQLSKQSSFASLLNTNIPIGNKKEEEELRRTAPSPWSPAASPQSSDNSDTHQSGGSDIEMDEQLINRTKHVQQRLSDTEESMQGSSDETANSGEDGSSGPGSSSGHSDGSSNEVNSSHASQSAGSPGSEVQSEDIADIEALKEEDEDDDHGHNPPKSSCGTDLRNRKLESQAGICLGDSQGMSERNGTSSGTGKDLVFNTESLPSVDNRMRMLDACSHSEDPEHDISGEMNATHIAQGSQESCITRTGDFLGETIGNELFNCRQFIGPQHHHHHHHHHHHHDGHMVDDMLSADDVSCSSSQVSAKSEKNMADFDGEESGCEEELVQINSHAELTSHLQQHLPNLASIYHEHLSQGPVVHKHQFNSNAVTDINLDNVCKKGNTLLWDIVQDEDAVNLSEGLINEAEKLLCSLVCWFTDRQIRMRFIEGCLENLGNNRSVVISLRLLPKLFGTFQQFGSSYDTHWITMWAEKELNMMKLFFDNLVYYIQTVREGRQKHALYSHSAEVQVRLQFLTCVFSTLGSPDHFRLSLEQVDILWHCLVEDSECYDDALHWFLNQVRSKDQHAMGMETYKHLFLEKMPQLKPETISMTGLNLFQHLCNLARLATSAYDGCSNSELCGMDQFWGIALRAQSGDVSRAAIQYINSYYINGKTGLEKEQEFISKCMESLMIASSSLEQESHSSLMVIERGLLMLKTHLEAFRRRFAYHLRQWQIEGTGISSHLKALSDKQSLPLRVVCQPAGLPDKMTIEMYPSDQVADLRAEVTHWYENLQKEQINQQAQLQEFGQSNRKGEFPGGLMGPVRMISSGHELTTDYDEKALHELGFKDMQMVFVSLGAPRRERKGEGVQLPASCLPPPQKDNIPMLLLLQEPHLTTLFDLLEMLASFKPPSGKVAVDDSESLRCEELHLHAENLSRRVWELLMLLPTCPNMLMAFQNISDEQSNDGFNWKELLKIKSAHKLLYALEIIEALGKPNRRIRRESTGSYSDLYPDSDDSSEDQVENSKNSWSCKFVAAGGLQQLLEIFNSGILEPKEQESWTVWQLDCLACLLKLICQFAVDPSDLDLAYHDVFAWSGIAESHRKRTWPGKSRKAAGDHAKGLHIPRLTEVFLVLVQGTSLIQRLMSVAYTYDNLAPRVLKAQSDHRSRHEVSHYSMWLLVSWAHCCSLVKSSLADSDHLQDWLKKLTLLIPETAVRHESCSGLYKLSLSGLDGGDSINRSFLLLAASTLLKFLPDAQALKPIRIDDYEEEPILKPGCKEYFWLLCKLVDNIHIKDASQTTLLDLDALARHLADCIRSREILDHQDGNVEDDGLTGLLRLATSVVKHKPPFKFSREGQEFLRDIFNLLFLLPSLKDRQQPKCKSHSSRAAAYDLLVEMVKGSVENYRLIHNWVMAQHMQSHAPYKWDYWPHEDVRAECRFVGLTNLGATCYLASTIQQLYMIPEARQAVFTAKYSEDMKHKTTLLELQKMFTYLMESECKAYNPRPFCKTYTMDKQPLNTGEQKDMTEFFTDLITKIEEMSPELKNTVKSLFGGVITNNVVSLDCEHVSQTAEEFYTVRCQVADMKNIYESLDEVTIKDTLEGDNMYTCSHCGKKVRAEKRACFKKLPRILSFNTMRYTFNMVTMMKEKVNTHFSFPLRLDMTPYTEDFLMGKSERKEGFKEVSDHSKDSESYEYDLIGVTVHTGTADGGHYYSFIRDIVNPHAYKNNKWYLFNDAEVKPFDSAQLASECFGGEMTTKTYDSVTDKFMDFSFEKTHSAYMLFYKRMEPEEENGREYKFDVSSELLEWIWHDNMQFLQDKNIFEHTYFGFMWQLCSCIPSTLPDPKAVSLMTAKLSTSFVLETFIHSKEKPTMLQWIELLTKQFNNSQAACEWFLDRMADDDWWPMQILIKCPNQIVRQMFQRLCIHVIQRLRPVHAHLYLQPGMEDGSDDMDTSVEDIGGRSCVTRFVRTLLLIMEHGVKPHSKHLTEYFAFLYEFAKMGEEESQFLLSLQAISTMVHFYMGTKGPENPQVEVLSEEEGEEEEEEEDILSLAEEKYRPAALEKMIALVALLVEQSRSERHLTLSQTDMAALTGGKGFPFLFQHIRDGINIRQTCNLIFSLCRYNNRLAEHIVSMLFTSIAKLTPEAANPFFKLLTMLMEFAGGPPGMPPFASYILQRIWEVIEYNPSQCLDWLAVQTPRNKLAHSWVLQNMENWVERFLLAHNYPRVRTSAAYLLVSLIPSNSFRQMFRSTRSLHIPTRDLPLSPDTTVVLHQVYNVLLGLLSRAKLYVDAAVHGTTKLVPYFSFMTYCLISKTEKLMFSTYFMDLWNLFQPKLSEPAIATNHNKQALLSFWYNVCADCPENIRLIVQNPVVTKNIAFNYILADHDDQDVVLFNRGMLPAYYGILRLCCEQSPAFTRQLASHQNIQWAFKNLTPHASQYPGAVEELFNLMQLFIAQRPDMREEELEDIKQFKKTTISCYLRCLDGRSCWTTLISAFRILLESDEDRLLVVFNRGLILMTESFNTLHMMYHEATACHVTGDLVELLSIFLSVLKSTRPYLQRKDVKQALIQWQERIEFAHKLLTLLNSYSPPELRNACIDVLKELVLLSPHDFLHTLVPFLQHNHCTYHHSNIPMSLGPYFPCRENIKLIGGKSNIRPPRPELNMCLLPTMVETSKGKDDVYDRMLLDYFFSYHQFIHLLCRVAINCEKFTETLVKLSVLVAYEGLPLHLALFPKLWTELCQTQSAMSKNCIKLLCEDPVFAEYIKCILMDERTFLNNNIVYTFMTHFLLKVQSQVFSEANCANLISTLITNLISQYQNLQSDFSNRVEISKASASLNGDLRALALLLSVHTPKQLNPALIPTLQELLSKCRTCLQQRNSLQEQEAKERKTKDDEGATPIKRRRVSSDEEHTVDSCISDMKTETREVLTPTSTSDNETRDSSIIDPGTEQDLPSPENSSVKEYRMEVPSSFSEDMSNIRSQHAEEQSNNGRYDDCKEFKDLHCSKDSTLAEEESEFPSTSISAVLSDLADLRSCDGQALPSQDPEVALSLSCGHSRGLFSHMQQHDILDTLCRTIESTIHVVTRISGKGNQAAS

Cc1nc(CC2CCN(C(=O)CCl)CC2)no1
inactive: USP34 -0.459 | USP36 -0.425 | USP38 -0.544 | USP39 0.344 | USP4 -0.686

From the supplement of paper PMC11732987, “Enantioselective OTUD7B fragment discovery through chemoproteomics screening and high-throughput optimisation” (Communications Chemistry, 2025)
